According to PubChem BioAssay AID588342 (National Center for Advancing Translational Sciences (NCATS), 2011):
The whole screen tested about 360,000 compounds, of which about 25,000 (6.9%) were called active. Inconclusive results (about 9%) are left out. For the sample, actives were picked, then their nearest neighbours and some compounds at random. A number with no mark means an inactive call. The call rests on the fitted dose curve; in most records, active means well fitted inhibition curve with a large enough effect; inconclusive means small, poorly fitted or top-dose-only effect; inactive means flat fitted curve, though single readings scatter.

biological target: Luciferin 4-monooxygenase (Photinus pyralis) (UniProt P08659); assay: qHTS profiling assay for firefly luciferase inhibitor/activator using purifed enzyme and Km concentrations of substrates (counterscreen for miR-21 project); details: purified FLuc, luminescence inhibition; series mostly up to 57.5 µM; activity change, negative = inhibition: at the top concentration; further: nearly all actives have a fitted effect of over 55% in size;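 on activity change, negative = inhibition: plate controls were vehicle for no effect and reference inhibitor for full effect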
Sequence (P08659 whole entry, looked up): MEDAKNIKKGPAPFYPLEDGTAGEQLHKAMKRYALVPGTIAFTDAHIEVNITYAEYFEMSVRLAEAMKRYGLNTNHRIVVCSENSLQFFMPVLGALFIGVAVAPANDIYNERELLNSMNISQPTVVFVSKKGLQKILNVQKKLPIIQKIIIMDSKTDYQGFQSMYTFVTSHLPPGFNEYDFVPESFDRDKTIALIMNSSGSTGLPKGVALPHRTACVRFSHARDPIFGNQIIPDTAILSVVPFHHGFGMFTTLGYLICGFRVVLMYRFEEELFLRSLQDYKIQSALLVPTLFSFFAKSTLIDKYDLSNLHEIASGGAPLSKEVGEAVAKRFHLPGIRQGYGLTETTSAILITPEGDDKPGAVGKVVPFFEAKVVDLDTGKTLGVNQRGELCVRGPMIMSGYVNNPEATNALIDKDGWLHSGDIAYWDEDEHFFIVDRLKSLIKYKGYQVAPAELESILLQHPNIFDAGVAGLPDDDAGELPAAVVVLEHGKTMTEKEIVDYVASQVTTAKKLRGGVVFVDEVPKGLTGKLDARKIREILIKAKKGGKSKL
How it was run: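 Biochemical qHTS of compounds, final roughly 60 µM downward over six points, against 10 nM purified firefly luciferase using Km concentrations of substrates (10 uM D-luciferin, 10 uM ATP) in Tris acetate pH 7.5 buffer; luminescence output.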
Potency means the concentration at half of the fitted maximal effect.

SMILES	activity change, negative = inhibition [%]	Potency
CC(=O)N1CCCc2cc(S(=O)(=O)N3CCC(C(=O)NCc4ccc(C)cc4)CC3)ccc21	0.565	–
CCOC(=O)Cc1csc(SCC(=O)Nc2ccc(C)cc2F)n1	2.01	–
Cc1cc(C(=O)N/N=C/c2ccc(N3CCOCC3)cc2)c(C)o1	–	13.5 µM (active)
O=C(Nc1cccc(C(=O)NC2CC2)c1)c1ccc(F)c(S(=O)(=O)N2CCOCC2)c1	1.1	–
Cc1ccc2c(Cl)c(C(=O)Nc3nn[nH]n3)sc2c1	–	16.9 µM (active)
CCCc1cc(-c2n[nH]c(=S)n2CC)c2ccccc2n1	-8.46	–
COc1cccc(CNC(=O)CCCC(=O)Nc2cccc([N+](=O)[O-])c2)c1	-0.421	–
COc1cc(OC)cc(-c2nc3nc(C)c(CCC(=O)Nc4ccccc4)c(C)n3n2)c1	1.43	–
O=C(NCCc1cccc(F)c1)C1CCCN(c2nc3ccccc3s2)C1 (stereo unspecified)	-1.62	–
O=C(Nc1cccc(C(=O)N2CCCC2)c1)c1ccccc1	-2.48	–
CCN(CC)c1ccc(NS(=O)(=O)c2cc(-c3cc(C)no3)ccc2C)c(C)c1	-13.7	–
CCOC(=O)Cc1ccc(NC(=O)Nc2c[nH]c(=O)[nH]c2=O)cc1	-6.71	–
CCOCCCNC(=O)c1c(NC(=O)Cc2coc3ccc(C)cc23)sc2c1CCC2	-9.67	–
Cc1ccc(-c2onc(C)c2C)cc1S(=O)(=O)Nc1ccccn1	-14.3	–
Cc1ccc(-c2cc(C(=O)Nc3nn[nH]n3)c3ccccc3n2)c(C)c1	–	15.1 µM (active)
Cc1ccc(-c2cc(C(F)(F)F)c(C#N)c(SCC(=O)Nc3ccccc3)n2)cc1	-0.837	–
CC(OC(=O)CNC(=O)c1cccc(F)c1)C(=O)NC1CCCCC1C (stereo unspecified)	-0.117	–
Cc1ccsc1C(=O)NC1CCCCC1C (stereo unspecified)	-4.61	–
Cc1cc(C)cc(NS(=O)(=O)c2cc3c(cc2C)NC(=O)CO3)c1	-0.815	–
Cc1cccc(OCCC(=O)OCc2csc(CC(=O)Nc3ccccc3C)n2)c1	-1.32	–
Cc1ccc(NC(=O)Cn2c(=O)n(-c3ccccc3)c(=O)c3c4c(sc32)CCCC4)cc1	2.01	–
CCOC(=O)C1CCCN(C(=O)c2ccc3c(c2)sc2nc(-c4ccc(CC)cc4)cn23)C1 (stereo unspecified)	-6.78	–

SMILES	activity change, negative = inhibition [%]	Potency
O=C(/C=C/c1ccc(Cl)cc1Cl)NCc1ccco1	–	7.57 µM (active)
COc1ccc(C(=O)NC(=S)Nc2ccc(Cl)cn2)cc1OC	-5.46	–
O=C(O)CCn1c(Cc2ccccc2)nc2ccccc21	8.23	–
N/C(=N\OC(=O)CC1CCCCC1)c1ccccc1	–	2.13 µM (active)
COc1ccc(NC(=O)CSc2nc(N)c(-c3ccccc3)c(=O)[nH]2)cc1	8.54	–
COc1cccc2c1cc1c(=O)n(CC(=O)N3CCN(c4ccccc4)CC3)nc(C)n12	-1.6	–
Cc1nc2ccc(NC(=O)C(F)(F)F)cc2o1	5.14	–
COC(=O)CC1Oc2ccccc2-n2cc(-c3ccccc3)nc21 (stereo unspecified)	-15.8	–
O=C(/C=C/c1ccccc1)Nc1nnc(SCC(=O)c2ccc3ccccc3c2)s1	-11.5	–
CCOC(=O)c1cc(-c2ccccc2C)n(Cc2cc(C)no2)n1	-3.14	–
CCOc1ccc(C(=O)CCC(=O)NC2=NCCS2)cc1	-14	–
CC(=O)Nc1cccc(Nc2nc(-c3cccs3)nc3ccccc23)c1	–	23.9 µM (active)
CCOc1ccc(N(Cc2ccccc2)C(=O)c2nc(SCC)ncc2Cl)cc1	-9.15	–
C/C(=N/OC(=O)c1ccc(Br)cc1)c1ccc(C)cc1	–	6.75 µM (active)
O=c1c2c(nc3nc[nH]n13)CCC2	-0.341	–
CCN(C(=O)COC(=O)CCOc1cccc(C)c1)c1c(N)n(Cc2ccccc2)c(=O)[nH]c1=O	1.73	–
Cc1nc2ccccn2c1C(=O)NN=C1CCN(C)CC1	-1.15	–
COc1ccc(CCNC(=O)c2nn(C)c3c2CSc2ccccc2-3)cc1OC	-17.3	–
COc1cccc(-c2nnc3n(CCc4ccccc4)c(=O)c4ccccc4n23)c1O	-4.13	–
Cc1c(CCOC(=O)CC23CC4CC(CC(C)(C4)C2)C3)sc[n+]1Cc1ccc([N+](=O)[O-])cc1	5.92	–
O=C(COc1cc(Cl)c(Cl)cc1Cl)NCCc1ccccn1	-2.83	–
O=C1Cc2cc(S(=O)(=O)Nc3ccc(OC(F)(F)F)cc3)cc3c2N1CCC3	3.14	–

SMILES	activity change, negative = inhibition [%]	Potency
O=C(N/N=C\c1cccc(Br)c1)c1ccccc1-n1cccc1	0.179	–
Cc1ccc(C(C)C)c(OCCSc2nc3ccccc3n2CC(=O)O)c1	-0.728	–
C=CC(=O)OCCOCCOCCOCCOC(=O)C=C	3.63	–
COc1ccccc1CN1CCC(CNC(=O)c2cnn(-c3ccccc3Cl)c2C2CCN(C(=O)OC(C)(C)C)CC2)CC1	-1.99	–
O=C(Nc1ccc2c(c1)OCCO2)c1ccc(Cl)c(S(=O)(=O)N2CCCCC2)c1	–	13.5 µM (active)
CC(C)c1cc(C(N)=O)c(NC(=O)c2cccc(COc3ccc(Br)cc3)c2)s1	–	19 µM (active)
COc1cccc(N2CCN(CC(=O)Nc3ccnn3C3CCCC3)CC2)c1	3.51	–
Cc1cc(/C=C2/C(=N)N3C(=NC2=O)SN=C3S(C)(=O)=O)c(C)n1-c1ccccc1	–	0.536 µM (active)
O=C(CNCc1ccc(Cl)cc1)Nc1cccc(C(=O)O)c1	-5.42	–
CCN(CC)c1ccc(NC(=O)CN2CCN(CC(=O)Nc3ccc(Cl)cc3)CC2)cc1	-6.9	–
Nc1c(C(=O)c2cccs2)sc2nsc(SCCN3CCCCC3)c12	–	5.36 µM (active)
Cc1cccc(C(=O)NCC(=O)OCC(=O)N(C)CC(=O)Nc2ccccc2Cl)c1	5.48	–
COc1ccc(NS(=O)(=O)c2ccc(NC(=S)NC(=O)/C=C/c3ccc(C)cc3)cc2)nn1	-2.64	–
O=C(NCCS(=O)(=O)N1CCN(c2ccccc2)CC1)c1ccco1	2.07	–
Cc1ccc(NC(=O)CSc2nc(CSc3ccc(C)cc3)cc(=O)[nH]2)cc1	–	21.3 µM (active)
COc1ccc(-n2c(=O)c3c(c4cc(OC)ccc4n3C)n(Cc3cccc(C)c3)c2=O)cc1	-0.917	–
CS(=O)(=O)Nc1ccccc1C(=O)OCC(=O)NC1CC1	0.298	–
CC(=O)Nc1cccc(-c2csc(Nc3cccc(C)n3)n2)c1	–	2.39 µM (active)
Cc1ccc2[nH]c(=O)c(CN(CC3COCCO3)C(=O)Nc3ccccc3C)cc2c1 (stereo unspecified)	-2.57	–
COc1cccc(C(=O)Nc2cccnc2)c1OC	-16.4	–
O=C(Cc1cccs1)N/N=C/c1ccc(OCc2ccccc2)cc1	2.08	–
Cc1nn(C)c2c1c(C(F)(F)F)cc(=O)n2C(C)C(=O)NCc1ccc(Cl)cc1 (stereo unspecified)	-6.42	–
